{"source": "PubChem BioAssay AID1851", "about": "(National Center for Advancing Translational Sciences (NCATS), 2009)", "note": "Values joined by “and” are separate entries in the source; they are usually repeats but may differ in a detail not shown here. Equal entries are not always repeated. In all, about 16,000 compounds went through this assay and about 5,800 (36%) were called active. About 23% were inconclusive and are not listed. The call rests on the fitted dose curve; in most records, active means well fitted curve in the direction sought with a large enough effect; inconclusive means small, poorly fitted or top-dose-only effect, or effect the other way; inactive means no such curve, though single readings can be large or run the other way. Some of the results follow. On the % scale 0 is the no-effect control and ±100 the full control effect.", "data": [{"target": "Cytochrome P450 2C19 (Homo sapiens) (UniProt P33261)", "sequence (P33261 whole entry, looked up)": "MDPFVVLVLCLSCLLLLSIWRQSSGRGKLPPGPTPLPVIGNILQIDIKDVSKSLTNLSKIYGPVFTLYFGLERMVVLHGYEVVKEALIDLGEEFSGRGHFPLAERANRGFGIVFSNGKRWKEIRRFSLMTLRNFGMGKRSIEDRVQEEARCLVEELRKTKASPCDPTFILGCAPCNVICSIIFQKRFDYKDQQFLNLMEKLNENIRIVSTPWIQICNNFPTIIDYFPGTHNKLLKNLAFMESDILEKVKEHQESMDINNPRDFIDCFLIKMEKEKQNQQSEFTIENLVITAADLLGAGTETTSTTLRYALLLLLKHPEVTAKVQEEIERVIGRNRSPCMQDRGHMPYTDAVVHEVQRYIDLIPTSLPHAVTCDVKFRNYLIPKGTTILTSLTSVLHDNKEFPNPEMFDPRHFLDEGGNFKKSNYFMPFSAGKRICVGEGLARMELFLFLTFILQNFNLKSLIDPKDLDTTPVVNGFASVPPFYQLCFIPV", "assay": "Cytochrome panel assay with activity outcomes", "details": "recombinant CYP, pro-luciferin dealkylation, luminescence, p450-cyp2c19; series mostly up to 57.1 µM", "values": [{"smiles": "O=C1CN=C(Nc2ccccc2)N1Cc1cccs1", "AC50": "14.1 µM (active)"}, {"smiles": "COc1ccc(-c2cc([C@H](O)[C@@H]3CCCCN3)c3ccccc3n2)cc1", "AC50": "3.98 µM (active)"}, {"smiles": "CCSc1nc2c(c(=O)[nH]1)C(c1ccncc1)C(C(=O)OC(C)C)=C(C)N2", "note": "(centres undefined)", "AC50": "0.708 µM (active)"}, {"smiles": "CCCCC(=O)Nc1sc2c(c1C(=O)OCC)CCC(C=O)=C2Cl", "AC50": "14.1 µM (active)"}, {"smiles": "CCc1ccc2c(c1)c(N=NC1=NC(=O)CS1)c(O)n2CC", "AC50": "inactive"}, {"smiles": "CCOC(=O)C1=C(CSc2nc3ccccc3s2)NC(=O)NC1c1cc(C)ccc1C", "note": "(centres undefined)", "AC50": "7.94 µM (active)"}, {"smiles": "CC(=O)C=NCC(=O)O", "activity, negative = inhibition": "-14.5% [at 11.4 µM] (inactive)"}, {"smiles": "COC(=O)[C@](C)(N)Cc1ccc(O)cc1", "AC50": "inactive"}, {"smiles": "CC(=O)N1N=C(c2cccc([N+](=O)[O-])c2)OC1c1ccccc1Cl", "note": "(centres undefined)", "AC50": "2.82 µM (active)"}, {"smiles": "Nc1ccc(S(=O)(=O)Nc2cnc3ccccc3n2)cc1", "AC50": "inactive"}, {"smiles": "NC(=O)NC(=O)Nc1ccccc1Cl", "AC50": "inactive"}, {"smiles": "C/C(CCN1CCCCc2nc(C)c(C)cc21)=N\\O[C@@H](C)c1cn([C@H](CO)Cc2ccccc2)nn1", "activity, negative = inhibition": "-12.5% [at 11.4 µM] (inactive) and 36.9% [at 11.4 µM] (inactive)"}, {"smiles": "Cc1ccc(CNC(=O)Cn2cncn2)cc1", "AC50": "7.94 µM (active)"}, {"smiles": "C#CCSc1nncn1C(=O)/C=C/c1ccccc1", "AC50": "15.8 µM (active)"}, {"smiles": "CCc1nc(SCC(=O)N2CCCc3ccccc32)c2oc3ccccc3c2n1", "AC50": "3.98 µM (active)"}, {"smiles": "C=CCNCCCCOc1c(Cl)cc(C)cc1Br", "AC50": "8.91 µM (active)"}, {"smiles": "Clc1ccc(CN2CCCN(Cc3ccc(Cl)cc3)C2c2cc3ccccc3c3ccccc23)cc1", "AC50": "0.794 µM (active)"}, {"smiles": "Cc1cc(O)c(C(C)C)cc1N=Cc1ccccc1O", "AC50": "0.398 µM (active)"}, {"smiles": "O=c1nc2ccccc2c2n1C[C@H](CN1CCN(c3ccccc3)CC1)N2", "AC50": "inactive"}, {"smiles": "COc1ccc2c(c1)OC1=C(C(=O)CCC1)C2C1=C(O)CCCC1=O", "note": "(centres undefined)", "AC50": "15.8 µM (active)"}, {"smiles": "COc1ccc(NC(C)=O)cc1NC(=O)CN1CCN(C2c3ccccc3-c3ccccc32)CC1", "AC50": "2.51 µM (active)"}, {"smiles": "C=C1c2cccc(O)c2C(O)=C2C(=O)[C@@]3(O)C(O)=C(C(N)=O)C(=O)[C@@H](N(C)C)[C@@H]3[C@@H](O)[C@H]12", "activity, negative = inhibition": "-9.19% [at 25.6 µM] (inactive)"}, {"smiles": "O=C(NNC(=O)C1CCCCC1)c1cnccn1", "AC50": "inactive"}, {"smiles": "Cc1ccccc1C(=O)NN(C)c1nc2ccccc2nc1C(F)(F)F", "AC50": "0.355 µM (active)"}, {"smiles": "COC(=O)[C@@]1(Cc2ccccc2)[C@H]2c3cc(C(=O)N4CCCC4)n(Cc4ccccn4)c3C[C@H]2CN1C(=O)c1ccccc1", "AC50": "10 µM (active)"}, {"smiles": "Cc1cc(O)c(C(C)C)cc1CN1CCCCC1", "activity, negative = inhibition": "32.6% [at 11.4 µM] (inactive)"}, {"smiles": "O=c1c2ccccc2sc2c(CO)ccc(NCCN3CCCCC3)c12", "activity, negative = inhibition": "-24.6% [at 11.4 µM] (inactive)"}, {"smiles": "Cc1ccc(-c2csc(NC(=S)NC(=O)/C=C/c3ccco3)n2)cc1", "AC50": "inactive"}, {"smiles": "Clc1ccc2c(N3CCC(CCC4CCN(c5ncnc6cc(Cl)ccc56)CC4)CC3)ncnc2c1", "activity, negative = inhibition": "-1.06% [at 11.4 µM] (inactive)"}]}]}
